From PubChem BioAssay (NCATS)
Records with an inconclusive call do not appear. Activity calls are given as the source filed them. Calls come from the whole dose curve; as a rule, active = well fitted cell-killing curve with a large enough effect; inconclusive = small, poorly fitted or top-dose-only effect, or effect the other way; inactive = flat fitted curve, though single readings scatter. Bridge positions count the residues as written; N and C are the ends. Square brackets hold non-standard residues; d marks the D form. Side chains are listed from the residue outwards. Peptide text beside a SMILES is read from it. * marks the point of attachment. Phg(4-OMe) = COc1ccc([C@H](N)C(=O)O)cc1; d(aIle) = CC[C@H](C)[C@@H](N)C(=O)O; d(aThr) = C[C@@H](O)[C@@H](N)C(=O)O; NMeF = CN[C@@H](Cc1ccccc1)C(=O)O; Isobutyryl = CC(C)C(=O)*

Assay: UWB1.289-WTBRCA1 Cancer Cell Toxicity qHTS against the NCATS CANVASS Library (AID 1347354)
Conditions: UWB1.289-WTBRCA1 viability, CellTiter-Glo luminescence, 72 h; series mostly up to 38.3 µM; activity change, negative = cytotoxicity: at the top concentration
Outline: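 qHTS cytotoxicity: compounds tested in 11 concentrations on 1000 seeded cells per well over 72 h; bortezomib served as control; signal from CellTiter-Glo luminescence.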
% is set by controls: 0 for no effect and ±100 for the full control effect.

| SMILES | activity change, negative = cytotoxicity | outcome |
| --- | --- | --- |
| Cc1occ2c1C(=O)c1c(cc(O)c(O)c1O)C2=O | -16.1% (inactive) |  |
| O=C1CC2OCC=C3CN4C5CC3C2[C@@H]2N1c1ccccc1[C@]52C[C@@H]4C1=C[C@H]2C3CC4N(CC[C@@]45c4ccccc4N(C1=O)[C@@H]25)C/C3=C/CO (some centres undefined) | -14.7% (inactive) |  |
| C/C=C(/C)c1c(Cl)c(O)c(C)c2c1Oc1c(Cl)c(O)c(Cl)c(C)c1C(=O)O2 | -20.8% (inactive) |  |
| C=C[C@@]1(C)CC[C@@H]([C@H](C)C(=O)/C=C/C(C)(C)O)O1 | -7.47% (inactive) |  |
| C=C1CC[C@@H](O[C@H]2C[C@@](O)([C@H](C)NC(=O)c3[nH]c(C)c(Cl)c3Cl)[C@H](O)[C@@H](C)O2)[C@@H]2C=C[C@H](C)C(/C(O)=C3/C(=O)[C@H](C(C)C)N([C@@H]4O[C@H](C)[C@H](OC(N)=O)[C@H](OC(C)=O)[C@@H]4OC)C3=O)[C@@H]12 (some centres undefined) | -12.2% (inactive) |  |
| COc1ccc([C@@H]2CC(=O)c3c(cc(O)c(C/C=C(\C)CCC=C(C)C)c3O)O2)cc1 | -3.16% [at 7.64 µM] (inactive) |  |
| CC[C@H](C)[C@H]1NC(=O)[C@@H](NC(=O)C(C)C)[C@@H](C)OC(=O)[C@H](COC(=O)CNC(C)=O)NC(=O)[C@@H]([C@@H](C)O)NC(=O)[C@H](Cc2ccccc2)N(C)C(=O)[C@H](c2ccc(OC)cc2)NC1=O (Isobutyryl-T[d(aIle)][Phg(4-OMe)][NMeF][d(aThr)]S([Gly-Ac]); ester 1-C) |  | inactive |
| C[n+]1cc2cc(C(N)=O)[nH]c3c(=N)c(Cl)c(N)c1c23 |  | inactive |
| C/C1=C/[C@@H](C)[C@H](O)[C@@H](O)/C=C/CC/C=C/C(=O)O[C@@H]1[C@H](C)C(=O)CCCC1CC(=O)NC(=O)C1 |  | inactive |
